In the library only some 8% were active in any assay of this set; here they are far more common.
Lassa entry inh = qHTS for Inhibitors of binding or entry into cells for Lassa Virus. Lassa virus pseudotype entry inhibition, cell reporter. Potency, µM (top dose mostly 37.9 µM), for the others: at the top dose activity change, negative = inhibition, usual class: inhibitors. 1.2% of 300,000 active. AID 540256, 2011; calls by dose curve; tested in HEK293 cells; also: potency is read from the fitted curve at half-maximal effect; % is scaled to controls: 0 for no effect and ±100 for the full control effect; nearly all actives have a fitted effect of over 50% in size
SARS PLP yeast = qHTS of Yeast-based Assay for SARS-CoV PLP; S. cerevisiae expressing SARS-CoV PLpro, growth rescue; Potency, µM (top dose mostly 32.9 µM), inactives show top-dose activity, positive = growth rescue, usual class: activators; 0.19% of 330,000 active; AID 485353, 2010; calls by dose curve; also: potency is read from the fitted curve at half-maximal effect; 0% is about no effect; nearly all actives have a fitted effect of over 55% in size
HCMV antiviral = qHTS Assay for inhibitors of the human cytomegalovirus (HCMV). HFF cells, HCMV-luciferase reporter, 72 h; active compounds read low. activity change, negative = inhibition, % at 57.5 µM. 4.5% of 410,000 active; in the data active = activity change below about -60%; inconclusive = no clear call, values can overlap the other calls; inactive = above about -39%; also: % is scaled to controls: 0 for no effect and ±100 for the full control effect
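Human foreskin fibroblasts infected with luciferase-reporter HCMV at MOI 1 PFU/cell, compounds at two doses. Luciferase measured 72 h post infection; normalized to buffer-only basal and Salinomycin (10uM) controls.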
MARV entry inh = qHTS for inhibitors of binding or entry into cells for Marburg Virus. Marburg virus pseudotyped entry inhibition, cell reporter. Potency, µM (highest dose often 37.8 µM), without a hit: top-dose activity change, negative = inhibition, hits mostly inhibitors. 1.8% of 300,000 active. AID 540276, 2011; calls by dose curve; tested in HEK293 cells; also: potency is read from the fitted curve at half-maximal effect; % is scaled to controls: 0 for no effect and ±100 for the full control effect
HCV inhibitor = qHTS Assay for Inhibitors of Hepatitis C Virus (HCV); Potency, µM (top dose mostly 41.8 µM), inactives show at the highest dose activity change, negative = inhibition, usual class: inhibitors; AID 651820, 2012; Huh7.5.1 HCVcc-Cre infection, luciferase reporter, 44 h; 3.4% of 340,000 active; active = well fitted inhibition curve with a large enough effect; inconclusive = small, poorly fitted or top-dose-only effect, or another doubt; inactive = no such curve, though single readings can be large or run the other way; also: potency is read from the fitted curve at half-maximal effect; % is scaled to controls: 0 for no effect and ±100 for the full control effect
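Infectious HCVcc-Cre (~0.5 moi) was added to cells just after compound, with cells seeded 4 h earlier at 1,000 per well. Luciferase activity after 44 h culture reported infection; substrate was incubated 15 min at room temperature before reading.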
FMDV inh = High Throughput Screening for Foot and Mouth Disease Virus Antivirals | FMDV antiviral cell-based qHTS | Potency, µM (doses to about 57.9 µM), inactives show at the highest dose activity change, negative = inhibition, usual class: inhibitors | 1.2% of 410,000 active; calls by dose curve; tested in HEK293T cells; also: read-out not given here; potency is read from the fitted curve at half-maximal effect; % is scaled to controls: 0 for no effect and ±100 for the full control effect; nearly all actives have a fitted effect of over 45% in size
An asterisk follows results filed as active; ? = inconclusive; . = no result shown; + = active, no number; ! = a repeat was not active; [ ] = dose if it differs, or a comment.

SMILES	Lassa entry inh	SARS PLP yeast	HCMV antiviral	MARV entry inh	HCV inhibitor	FMDV inh
COC(=O)c1c(NC(=O)c2cccnc2)sc(C)c1C	20.0%	0.9%	.	-1.7%	10µM*	?
COc1cccc(Cn2c(=O)c(-c3cc(F)cc(F)c3)nc3cnc(N4CCNCC4)nc32)c1	.	.	.	.	.	-10.5%
COC(=O)c1sc2ncn(CC(=O)NCCc3ccc(OC)c(OC)c3)c(=O)c2c1C	-0.8%	1.3%	45.9	2.2%	-26.9%	-22.2%
COc1ccc(S(=O)(=O)NC2CCCC2)cc1Br	-0.7%	-6.4%	3.4	12.0%	8.8%	41.4%
CCN(CC)CCNC(=O)CCc1c(C)nc2c(c(C)nn2-c2ccc(C)cc2)c1C	.	1.1%	-92.9*	.	3.55µM*	-16.2%
COc1ccc(N2CCN(c3c4c(nc5nncn35)CCC4)CC2)cc1	0.5%[46.1 µM]	.	-70.4*	?	.	?
COc1ccccc1NC(=O)C1=C(C)Nc2nc3ccccc3n2C1c1ccccc1Cl (centres undefined)	26.0%[46.1 µM]	.	-6.2	-4.5%[46.1 µM]	.	?
Cc1ccc2nc(Cl)c(-c3ccccc3)cc2c1	?	.	16.7	-2.1%[46.1 µM]	-27.5%	28.8%
CCCCOc1ccc(N(CC(=O)NC2CCCC2)C(=O)CCC(=O)Nc2ccccn2)cc1	-4.9%	18.1%	13.4	?	10.5%	-8.9%
COc1cccc(C(=O)C2CCCN(Cc3cccc(-n4nc(C)cc4C)c3)C2)c1 (centres undefined)	.	-0.4%	5.5	.	35.5µM*	?
COc1ccc(-c2c[n+](CC(=O)c3ccccc3)c3n2CCCCC3)cc1	.	-0.7%	?	.	?	-26.0%
Cc1cc([N+](=O)[O-])ccc1NC(c1nnc(-c2ccccc2)o1)c1ccccc1F (centres undefined)	3.5%[46.1 µM]	.	36.5	.	.	6.6%
O=S(=O)(NCc1ccco1)N1CCCCCC1	8.7%	-3.6%	-62.3*	3.2%	2.0%	33.7%
CN1CCN(CC/C=C2/c3ccccc3Sc3ccc(S(=O)(=O)N(C)C)cc32)CC1	.	-0.8%	-19.2	3.98µM*!	?	-5.1%
COc1ccc(-c2c[n+]3c4n2CCCCC4=C(c2ccccc2)C3)cc1	.	-6.2%	-101.6*	.	-27.4%	22.4µM*
NCCNS(=O)(=O)c1cccc2c(Cl)cccc12	-28.7%	.	.	11.2µM*	.	-11.5%
CS(=O)(=O)N(CC(=O)NCC1CCCO1)c1ccc(Cl)c(Cl)c1 (centres undefined)	4.1%	-2.0%	48.5	-13.4%	6.0%	.
CSc1ccccc1C(=O)NCC1Cc2cc(F)cc(-c3cnccn3)c2O1 (centres undefined)	.	.	.	.	.	-8.7%
CN(C)C(=O)N1CCN(S(=O)(=O)c2ccc3ccccc3c2)CC1	?	0.7%	11.8	0.3%[46.1 µM]	?	-14.1%
Cc1ccnc(NC(c2ccccc2)c2ccc3cccnc3c2O)c1 (centres undefined)	?	.	-77.7*	?	12.6µM*	-13.0%
CCOC(=O)[C@]12CCCC=C1N(Cc1ccccc1)C(=O)[C@H](CC(=O)NCc1ccc(OC)c(OC)c1)C2	.	.	-2.8	.	.	-6.9%
COc1ccc(Nc2nnc(SC(C(=O)Nc3ccc(OC)c(Cl)c3)c3ccccc3)s2)cc1 (centres undefined)	-4.6%	-13.3%	?	?	?	14.7%
C=CCSc1n[nH]c(-c2ccc(OC)cc2)n1	-18.2%	-15.6%	72.8	1.2%	19.6%	46.7%
COc1ccc2c(c1)-c1nc(N)sc1CC2	16.7%[46.1 µM]	-4.9%	?	-1.6%[46.1 µM]	?	26.6%
Cc1cc(C)c(C)c(S(=O)(=O)N2CCN(c3ncnc4ccccc34)CC2)c1C	.	-8.0%	?	.	2.51µM*	15.8µM*
SMILES	Lassa entry inh	SARS PLP yeast	HCMV antiviral	MARV entry inh	HCV inhibitor	FMDV inh
O=C(NCCO)C(=O)Nc1cc2c3c(c1)CC(=O)N3CCC2	.	3.5%	+	.	8.6%	-12.7%
C=CC[C@@H](CC(=O)N(CCO)Cc1ccccc1)C(=O)N[C@H](COC(=O)[C@@H](CC=C)Cc1ccc(F)cc1)c1ccccc1	.	1.0%	24.2	.	11.2µM*	?
N#CCn1c(CCl)nc2ccccc2c1=O	.	-2.7%	-33.9	.	4.2%	7.94µM*
COc1ccc([C@H]2CC(=O)C=C(c3ccnc4ccc(Cl)cc34)C2)cc1	.	5.3%	-77.8*	.	?	?
CCOC(=O)c1c(S(=O)(=O)N2CCC(C(=O)N3CCN(c4cc(C)ccc4C)CC3)CC2)c(C)n(C)c1C	-21.5%[46.1 µM]	.	18.0	.	.	-0.1%
Cc1nc2ccc(S(=O)(=O)NC(CC(C)C)C(=O)NCc3ccc(Cl)cc3)cc2s1 (centres undefined)	-9.6%[46.1 µM]	.	-4.4	?	.	-7.1%
O=C(Nc1ccccc1)C1=C(c2ccccc2)S(=O)(=O)CCS1(=O)=O	?	3.5%	-92.7*	2.82µM*	?	14.1µM*
NC(=O)c1cc([N+](=O)[O-])ccc1NCc1ccc(F)cc1	.	-5.4%	-80.8*	.	2.51µM*	44.2%
COc1ccc2cnoc(=O)c2c1OC	.	.	.	.	.	-2.9%
CCCc1c(C(=O)Nc2ccc(F)cc2C)cnn1-c1ccccc1	-13.0%	-2.3%	28.8	1.0%	-9.3%	-16.7%
CC1CC(C)CN(CCCNC(=O)c2cc3c(s2)-c2ccccc2OC3)C1 (centres undefined)	.	8.7%	?	.	8.91µM*	-10.0%
Cc1ccc(Cl)cc1NC(=O)Nc1nnc(N2CCCC(C)C2)s1 (centres undefined)	2.3%[46.1 µM]	.	13.5	?	.	-4.6%
Cc1cc2nc3n(c2cc1C)C(C)(C(=O)Nc1ccc2ccccc2c1)CCC3 (centres undefined)	.	.	31.8	.	.	.
Cc1ccc(C)c(N(CC(=O)NC2CCCC2)C(=O)c2cc3cc4cc(C)ccc4nc3s2)c1	-9.2%	2.3%	-16.4	-20.1%	22.4µM*	.
Cc1cc(C)nc(N/N=C/c2c[nH]c3ccccc23)n1	0.5%[46.1 µM]	-10.3%	23.9	-17.5%[46.1 µM]	4.3%	8.2%
CC(=C\c1ccco1)/C=C(\C#N)C(=O)NCCc1c[nH]c2ccccc12	-2.8%	10.3%	-73.1*	?	?	-21.5%
CC1CCCC(C)N1/N=C/c1ccc(C#N)cc1 (centres undefined)	0.2%[46.1 µM]	2.7%	46.9	?	8.1%	1.4%
Cc1ccc(OCc2nc(-c3ccc(C(=O)NCCc4ccc(Cl)cc4)cc3)oc2C)cc1	-4.5%[46.1 µM]	.	1.7	.	.	-20.8%
